Consider three molecules from PubChem BioAssay (NCATS).

SMILES strings stand for the structures. Inconclusive results are not listed. Calls of active or inactive are those of the source. Unless noted, calls follow the shape of the dose curve; as a rule, active = well fitted curve in the direction sought with a large enough effect; inconclusive = small, poorly fitted or top-dose-only effect, or another doubt; inactive = no such curve, though single readings can be large; an effect the other way counts as inactive or inconclusive.

Experiment [1] concerns the target Lysosomal acid glucosylceramidase (Homo sapiens) (UniProt P04062). In words: Glucocerebrosidase-p2 (AID 348; in the data active = potency below about 10 µM; also: potency is read from the fitted curve at half-maximal effect). The following applies: purified GBA, blue fluorogenic substrate, 40 min. An outline of the steps: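 Normal human glucocerebrosidase (0.2 nM) with blue fluorogenic substrate (80 uM final) in citrate/phosphate pH 5.9 with 10mM sodium taurocholate, 0.01% tween-20; 40 min RT, NaOH/glycine stop; fluorescence Ex 365/Em 440; AC50 from a titration from 0.6 nM upwards.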

Experiment [2] is described as follows: AP1 Signaling Pathway (AID 357; active = well fitted curve in either direction with a large enough effect, not every such curve was filed as active; also: % is scaled to controls: 0 for no effect and ±100 for the full control effect). The note with it: ME-180 AP-1-bla reporter, EGF-induced, beta-lactamase ratio, 5 h; at 7.69 µM (top of the series) unless noted. The procedure, abridged: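 AP-1-bla ME-180 cells, Opti-MEM + 0.5% dialyzed FBS, plated overnight 37 °C. Cpd titration + EC50 EGF, 5 h 37 °C. CCF4 2.5 h RT; ex 405, em 460/530 ratio → %activity, AC50.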

In experiment [3] the target is Cytochrome P450 1A2 (Homo sapiens) (UniProt P05177). In words: p450-cyp1a2 (AID 410; calls by dose curve; also: potency is read from the fitted curve at half-maximal effect). The note with it: recombinant CYP1A2, luciferin-ME demethylation, luminescence; series mostly up to 57 µM. The procedure, abridged: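 Read-out is luminescence from luciferin produced by CYP1A2 demethylation of Luciferin-ME (100uM, at Km). Detection reagent stopped the 60 min NADPH-dependent reaction; signals were normalized to 57 uM furafylline.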

Experiment [4] in a line: NFAT Signaling Pathway (AID 444; active = well fitted curve in either direction with a large enough effect, not every such curve was filed as active;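 also: carbachol stimulus at about its EC50 of 1 µM final; % is scaled to controls: 0 for no effect and ±100 for the full control effect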). The following applies: Jurkat NFAT-bla M1, carbachol, beta-lactamase ratio, 5 h; at 7.69 µM (top of the series) unless noted. The procedure, abridged: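 Jurkat cells carrying an NFAT-driven β-lactamase reporter and co-transfected muscarinic M1 receptor were treated with compound plus carbachol (1 uM final, an EC50 level) for 5 h at 37 °C. CCF4 loading followed for 1 h at RT; 460/530 nm ratio gave %activity.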

Experiment [5] in a line: Stat Signaling Pathway (AID 446; active = well fitted curve in either direction with a large enough effect, not every such curve was filed as active;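 also: ME-180 cervical cancer cells given 40 pM IL-6 alongside compound; SIE-controlled beta-lactamase reporter measured as 460/530 nm FRET emission ratio; % is scaled to controls: 0 for no effect and ±100 for the full control effect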). The note with it: ME-180 (cervical carcinoma) SIE beta-lactamase reporter, IL-6 stimulated, 5 h; at 7.69 µM (top of the series) unless noted. The procedure, abridged: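 Overnight-plated ME-180 cells bearing a STAT Inducible Element beta-lactamase reporter; 5 h co-exposure to compound and 40 pM IL-6; values normalized to 300 pM IL-6 and 125 nM JAK inhibitor controls.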

Experiment [6] addresses Glucocorticoid receptor (Homo sapiens) (UniProt P04150). The experiment can be described thus: GR-EFC Redistribution (AID 451; calls by dose curve; also: potency is read from the fitted curve at half-maximal effect). The following applies: CHO-K1 GR-EFC translocation, beta-gal luminescence, 2 h. An outline of the steps: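 CHO-K1 cells stably expressing nuclear-localized β-gal enzyme acceptor and GR fused C-terminally to the enzyme donor fragment; ligand-driven nuclear translocation restores β-gal by complementation. Compounds titrated up to 46 uM final, 2 h at 37 °C; luminescence read.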

Experiment [7] addresses Mitogen-activated protein kinase 10 (Mus musculus) (UniProt Q61831). The experiment can be described thus: JNK3 AlphaScreen Assay (AID 530; active = well fitted curve in either direction with a large enough effect, not every such curve was filed as active;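 also: kinase came from lysate of stimulated human HepG2 cells; % is scaled to controls: 0 for no effect and ±100 for the full control effect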). The following applies: JNK3 lysate, c-Jun phosphorylation; series mostly up to 57.1 µM. An outline of the steps: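 Biotinylated GST-cJun(1-79) served as substrate for JNK3 in HepG2 lysates stimulated with IL-1beta and TNF-alpha. ATP was 10 uM final, pH 7.6. Ser73 phosphorylation was quantified by AlphaScreen (680 nm excitation).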
(In general: Bead proximity is the source of the signal in Alpha formats.)

The target in experiment [8] is 3',5'-cyclic-AMP phosphodiesterase 4B (Homo sapiens) (UniProt Q07343). The experiment can be described thus: qHTS Assay for Inhibitors of PDE-IV (AID 607; active = well fitted activation curve with a large enough effect in the main read-out, with a control signal flat, not every such curve was filed as active; also: % of control where 0% means no effect). The note with it: HEK293 ACTOne CNG channel cells, membrane potential fluorescence; series mostly up to 22.9 µM. The procedure, abridged:
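Live HEK293 cells with a modified cyclic nucleotide-gated (CNG) channel report intracellular cAMP via membrane-potential dye fluorescence (ex 535/em 590 nm). Endogenous PDE-IV was targeted. Compounds were tested at up to 22.9 uM final; RO 20-1724 100 uM served as control.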

Experiment [9] deals with Cytochrome P450 3A4 (Homo sapiens) (UniProt P08684). The experiment can be described thus: qHTS Assay for Activators of Cytochrome P450 3A4 (AID 885). Also: nearly all actives have a fitted effect of over 65% in size. The note with it: recombinant CYP3A4, Luciferin-PPXE luminescence, 60 min; series mostly up to 57.1 µM. The procedure, abridged:
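Using 20nM recombinant human CYP3A4 in potassium phosphate (200mM), substrate Luciferin-PPXE at 25uM, luminescent luciferin detection followed a 60-min RT NADPH reaction; data scaled to 57 uM ketoconazole.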

Experiment [10] in a line: qHTS Assay for Lipid Storage Modulators (AID 1519; calls by dose curve). The note with it: Drosophila S3 cells, BODIPY lipid droplet/cell ratio, laser cytometry, cells loaded with oleic acid; for activity change, negative = inhibition: at 57.5 µM (top of the series). An outline of the steps:
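Cells seeded at 5,000 per well were treated with compounds over a concentration series and loaded with oleic acid (400 uM, as added). Lipid droplet fluorescence (488 nm excitation, 500-530 nm channel) was read by laser-scanning cytometry and normalized to 20 uM Triacsin C.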
In general terms: In qHTS, concentration-response curves come from the screen itself.

Experiment [11] concerns the target Dual specificity protein kinase CLK4 (Homo sapiens) (UniProt Q9HAZ1). In words: qHTS Assay for Inhibitors of CDC-like Kinase 4 (Kinase-Glo Assay) (AID 1770). Also: % is scaled to controls: 0 for no effect and ±100 for the full control effect; nearly all actives have a fitted effect of over 65% in size. The following applies: recombinant Clk4, Kinase-Glo ATP depletion luminescence; series mostly up to 66.7 µM. An outline of the steps: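 Inhibition was judged from remaining ATP, measured by Ultra-Glo luciferase bioluminescence after Clk4 (25 nM) had acted on RS peptide at 1 uM ATP for 4.5 hours, room temperature.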

For experiment [12] the target is unchanged. The experiment can be described thus: qHTS Assay for Inhibitors of CDC-like Kinase 4 (ADP-Glo Assay) (AID 1771). Also: % is scaled to controls: 0 for no effect and ±100 for the full control effect; nearly all actives have a fitted effect of over 70% in size. The note with it: recombinant CLK4, ADP-Glo luminescence; series mostly up to 80 µM. The procedure, abridged: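 In this ADP-Glo format, 1 uM ATP and 100 uM RS peptide served as substrates for 25 nM Clk4 in Mg2+/EGTA/DTT/Triton buffer; reactions ran 1 hr at room temperature before luminescent ADP quantification.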

The target in experiment [13] is Ubiquitin carboxyl-terminal hydrolase 1 (Homo sapiens) (UniProt O94782). In words: Inhibitors of USP1/UAF1: Pilot qHTS (AID 504865). Also: nearly all actives have a fitted effect of over 35% in size. Also: potency is read from the fitted curve at half-maximal effect. The following applies: purified USP1/UAF1, Ub-rhodamine cleavage fluorescence; series mostly up to 54.9 µM. An outline of the steps:
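Kinetic fluorescence assay: 1nM USP1/UAF1, 15 min compound preincubation, then 150nM Ub-Rho; 480/540 nm.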

Experiment [14] can be described thus: Primary qHTS for small molecule stabilizers of the endoplasmic reticulum resident proteome: Secreted ER Calcium Modulated Protein (SERCaMP) assay (AID 1508630). Also: % is scaled to controls: 0 for no effect and ±100 for the full control effect. The following applies: SH-SY5Y GLuc-SERCaMP (Gaussia luciferase released on ER calcium loss) secretion, thapsigargin, luminescence; series mostly up to 38.4 µM. The procedure, abridged: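 The SH-SY5Y reporter protocol was run at 3 concentrations up to 38.3 uM (primary) or 11 concentrations (follow-up): 16 h compound, 100 nM thapsigargin for 4 h, then extracellular luciferase luminescence.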

Experiment [15] deals with Glucocorticoid receptor (Homo sapiens) (UniProt P04150). The experiment can be described thus: GR-GFP Redistribution (AID 450;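 active = compounds whose dose series gives a full or clear partial fitted curve of increased nuclear translocation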; also: potency is read from the fitted curve at half-maximal effect). The following applies: U2OS GR-GFP nuclear translocation, laser cytometry, 2 h.
The target of experiment [16] is Cytochrome P450 3A4 (Homo sapiens) (UniProt P08684). In words: qHTS Assay for Inhibitors and Substrates of Cytochrome P450 3A4 (AID 884). Also: % is scaled to controls: 0 for no effect and ±100 for the full control effect; nearly all actives have a fitted effect of over 50% in size. The following applies: recombinant CYP3A4, Luciferin-PPXE luminescence; series mostly up to 57.1 µM. The procedure, abridged:
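Luminescent readout of luciferin produced by CYP3A4 (20 nM) dealkylation of Luciferin-PPXE, 25 uM (its KM). NADPH-driven reaction ran 60 min at RT after 10 min compound preincubation; data scaled to 57 uM ketoconazole as 100% inhibition.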

In experiment [17] the target is Dual specificity protein kinase CLK4 (Homo sapiens) (UniProt Q9HAZ1). In words: qHTS Assay for Inhibitors of CDC-like Kinase 4 (ADP-FP Assay) (AID 1795).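 Also: recombinant human CLK4 phosphorylating RS repeat peptide at 1 µM ATP; % is scaled to controls: 0 for no effect and ±100 for the full control effect; nearly all actives have a fitted effect of over 60% in size.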 The following applies: Transcreener ADP fluorescence polarization; series mostly up to 50 µM. The procedure, abridged: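 Inhibition of ADP formation by 6.25 nM Clk4 is measured using 1 uM ATP and 100 uM RS repeat peptide over one hour. Produced ADP displaces a fluorescent tracer from antibody, lowering polarization.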

[18] abbreviates: measured here: cell count channel max response.
Where [19] appears, read: measured here: lipid channel max response.

Sequence of Ubiquitin carboxyl-terminal hydrolase 1 (Homo sapiens) (O94782 whole entry, looked up): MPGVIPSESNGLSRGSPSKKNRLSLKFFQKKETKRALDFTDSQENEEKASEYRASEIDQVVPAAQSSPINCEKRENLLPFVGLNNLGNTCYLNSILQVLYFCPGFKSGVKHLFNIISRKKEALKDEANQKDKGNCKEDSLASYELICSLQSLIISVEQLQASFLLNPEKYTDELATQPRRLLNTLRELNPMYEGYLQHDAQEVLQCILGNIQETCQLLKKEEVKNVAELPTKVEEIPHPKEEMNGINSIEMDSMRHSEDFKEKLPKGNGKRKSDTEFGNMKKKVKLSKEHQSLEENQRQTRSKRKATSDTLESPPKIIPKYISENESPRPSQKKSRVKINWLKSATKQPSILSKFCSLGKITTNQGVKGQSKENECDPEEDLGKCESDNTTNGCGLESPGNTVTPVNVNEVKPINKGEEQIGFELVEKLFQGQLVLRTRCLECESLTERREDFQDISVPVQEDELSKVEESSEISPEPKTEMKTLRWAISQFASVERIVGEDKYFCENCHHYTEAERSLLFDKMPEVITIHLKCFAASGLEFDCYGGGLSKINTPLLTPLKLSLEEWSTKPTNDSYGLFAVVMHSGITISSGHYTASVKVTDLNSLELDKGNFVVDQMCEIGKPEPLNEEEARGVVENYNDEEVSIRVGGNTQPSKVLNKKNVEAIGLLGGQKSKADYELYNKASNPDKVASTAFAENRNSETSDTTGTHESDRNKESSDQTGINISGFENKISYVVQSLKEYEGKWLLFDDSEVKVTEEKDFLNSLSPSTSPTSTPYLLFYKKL
Sequence of Dual specificity protein kinase CLK4 (Homo sapiens) (Q9HAZ1 whole entry, looked up): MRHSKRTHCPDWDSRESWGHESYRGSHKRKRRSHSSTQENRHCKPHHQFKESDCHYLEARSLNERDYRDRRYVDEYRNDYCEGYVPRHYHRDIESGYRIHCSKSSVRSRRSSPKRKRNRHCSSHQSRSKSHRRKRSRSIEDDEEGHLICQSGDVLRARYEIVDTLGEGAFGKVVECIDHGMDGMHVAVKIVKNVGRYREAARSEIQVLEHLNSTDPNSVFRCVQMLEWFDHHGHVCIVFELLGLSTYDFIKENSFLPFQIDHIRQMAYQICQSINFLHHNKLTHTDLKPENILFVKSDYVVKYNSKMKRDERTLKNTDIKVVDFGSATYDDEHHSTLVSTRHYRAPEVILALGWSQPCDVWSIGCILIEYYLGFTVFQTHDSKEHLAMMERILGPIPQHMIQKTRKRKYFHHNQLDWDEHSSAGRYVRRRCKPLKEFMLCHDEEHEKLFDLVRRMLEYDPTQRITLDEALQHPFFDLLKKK
Sequence of 3',5'-cyclic-AMP phosphodiesterase 4B (Homo sapiens) (Q07343 whole entry, looked up): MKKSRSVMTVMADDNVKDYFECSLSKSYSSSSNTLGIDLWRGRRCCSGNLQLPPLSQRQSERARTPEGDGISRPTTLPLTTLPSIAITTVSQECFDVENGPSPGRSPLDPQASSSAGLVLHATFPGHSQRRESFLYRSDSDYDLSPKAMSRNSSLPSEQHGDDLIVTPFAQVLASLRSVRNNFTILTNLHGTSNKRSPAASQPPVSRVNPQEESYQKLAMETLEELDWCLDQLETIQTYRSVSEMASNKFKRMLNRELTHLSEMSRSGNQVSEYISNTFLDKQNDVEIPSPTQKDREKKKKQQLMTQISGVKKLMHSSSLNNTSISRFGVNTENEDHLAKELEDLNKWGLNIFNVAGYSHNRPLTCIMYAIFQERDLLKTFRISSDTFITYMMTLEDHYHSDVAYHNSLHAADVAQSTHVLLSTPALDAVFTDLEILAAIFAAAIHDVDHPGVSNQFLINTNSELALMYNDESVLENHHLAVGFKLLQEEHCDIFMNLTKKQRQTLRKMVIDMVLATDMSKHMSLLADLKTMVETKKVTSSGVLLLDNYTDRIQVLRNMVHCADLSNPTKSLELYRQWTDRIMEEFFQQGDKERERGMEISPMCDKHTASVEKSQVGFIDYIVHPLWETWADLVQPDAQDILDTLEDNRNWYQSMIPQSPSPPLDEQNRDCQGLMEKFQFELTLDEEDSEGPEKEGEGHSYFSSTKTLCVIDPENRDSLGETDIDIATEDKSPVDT
Sequence of Glucocorticoid receptor (Homo sapiens) (P04150 whole entry, looked up, the tested form may be a part): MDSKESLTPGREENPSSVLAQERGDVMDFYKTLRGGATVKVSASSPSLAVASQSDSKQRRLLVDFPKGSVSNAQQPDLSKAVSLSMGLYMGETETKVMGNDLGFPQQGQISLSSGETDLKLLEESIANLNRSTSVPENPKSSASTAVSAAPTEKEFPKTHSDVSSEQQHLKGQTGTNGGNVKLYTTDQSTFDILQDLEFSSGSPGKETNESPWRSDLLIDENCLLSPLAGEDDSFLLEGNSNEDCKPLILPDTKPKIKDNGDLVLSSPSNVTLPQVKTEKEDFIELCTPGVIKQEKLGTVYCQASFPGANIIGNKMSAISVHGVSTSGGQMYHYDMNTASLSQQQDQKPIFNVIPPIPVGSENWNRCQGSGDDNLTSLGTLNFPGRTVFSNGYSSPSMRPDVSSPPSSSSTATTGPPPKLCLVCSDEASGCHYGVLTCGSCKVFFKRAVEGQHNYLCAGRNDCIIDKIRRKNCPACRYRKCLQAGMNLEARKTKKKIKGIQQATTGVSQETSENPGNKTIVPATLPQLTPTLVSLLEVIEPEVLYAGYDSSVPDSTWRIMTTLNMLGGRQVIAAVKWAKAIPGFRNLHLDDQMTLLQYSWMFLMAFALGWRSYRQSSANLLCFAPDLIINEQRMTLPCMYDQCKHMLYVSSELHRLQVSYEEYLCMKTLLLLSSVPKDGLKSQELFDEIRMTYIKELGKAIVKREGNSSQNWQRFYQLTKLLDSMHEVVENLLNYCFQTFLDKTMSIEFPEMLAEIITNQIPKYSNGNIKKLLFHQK
Sequence of Lysosomal acid glucosylceramidase (Homo sapiens) (P04062 whole entry, looked up): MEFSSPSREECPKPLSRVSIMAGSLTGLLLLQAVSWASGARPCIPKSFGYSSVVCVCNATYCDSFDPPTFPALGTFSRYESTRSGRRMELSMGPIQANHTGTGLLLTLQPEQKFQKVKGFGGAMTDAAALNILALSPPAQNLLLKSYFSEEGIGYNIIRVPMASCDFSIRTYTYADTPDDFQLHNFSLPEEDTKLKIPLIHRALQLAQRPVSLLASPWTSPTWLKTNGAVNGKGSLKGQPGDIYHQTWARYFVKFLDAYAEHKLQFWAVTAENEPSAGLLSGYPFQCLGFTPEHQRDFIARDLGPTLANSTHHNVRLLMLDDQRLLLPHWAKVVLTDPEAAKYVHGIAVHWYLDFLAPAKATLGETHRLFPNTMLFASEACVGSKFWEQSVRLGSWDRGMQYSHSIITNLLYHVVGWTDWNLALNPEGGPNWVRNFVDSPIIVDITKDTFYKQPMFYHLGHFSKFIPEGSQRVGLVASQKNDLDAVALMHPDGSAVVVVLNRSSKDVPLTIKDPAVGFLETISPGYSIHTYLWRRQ
Sequence of Cytochrome P450 3A4 (Homo sapiens) (P08684 whole entry, looked up): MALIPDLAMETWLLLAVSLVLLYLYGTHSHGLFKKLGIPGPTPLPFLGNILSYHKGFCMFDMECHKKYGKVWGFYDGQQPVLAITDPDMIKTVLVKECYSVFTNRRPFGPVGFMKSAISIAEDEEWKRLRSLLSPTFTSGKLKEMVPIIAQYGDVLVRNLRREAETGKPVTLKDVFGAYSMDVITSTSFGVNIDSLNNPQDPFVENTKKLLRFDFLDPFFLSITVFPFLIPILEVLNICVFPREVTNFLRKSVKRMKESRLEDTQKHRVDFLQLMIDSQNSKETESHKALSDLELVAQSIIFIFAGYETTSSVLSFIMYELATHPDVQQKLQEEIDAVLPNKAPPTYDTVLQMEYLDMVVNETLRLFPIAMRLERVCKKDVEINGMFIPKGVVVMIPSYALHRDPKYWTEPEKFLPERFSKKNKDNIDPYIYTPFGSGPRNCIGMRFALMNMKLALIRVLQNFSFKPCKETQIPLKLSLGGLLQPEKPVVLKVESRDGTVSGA
Sequence of Cytochrome P450 1A2 (Homo sapiens) (P05177 whole entry, looked up): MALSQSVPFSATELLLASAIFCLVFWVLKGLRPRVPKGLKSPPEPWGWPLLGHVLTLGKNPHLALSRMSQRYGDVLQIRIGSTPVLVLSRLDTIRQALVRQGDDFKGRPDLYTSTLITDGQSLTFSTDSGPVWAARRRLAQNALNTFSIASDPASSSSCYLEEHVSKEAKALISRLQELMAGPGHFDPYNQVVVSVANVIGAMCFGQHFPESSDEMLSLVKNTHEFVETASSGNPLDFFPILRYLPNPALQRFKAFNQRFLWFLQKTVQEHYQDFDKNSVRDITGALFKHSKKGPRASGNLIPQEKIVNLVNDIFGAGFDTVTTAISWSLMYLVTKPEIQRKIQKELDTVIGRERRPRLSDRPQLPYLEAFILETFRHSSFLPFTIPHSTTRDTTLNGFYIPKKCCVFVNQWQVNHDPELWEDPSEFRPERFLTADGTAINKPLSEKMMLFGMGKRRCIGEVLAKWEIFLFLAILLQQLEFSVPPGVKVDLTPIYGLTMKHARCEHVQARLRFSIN

As to `COc1ccc(Oc2ncc3nc(-c4cn(C)c5ccccc45)c(=O)n(C4CC4)c3n2)cc1`, the Potency in experiment [1] is > 11.4 µM (inactive); in experiment [3] it was 12.6 µM (active); in experiment [6] it was > 46 µM (inactive). In addition, the values for the activity change, negative = inhibition in [2], in experiment [4] and in [10] were -4.88% (inactive), 9.91% (inactive) and 2.32% (inactive), respectively. In experiment [5], the activity, negative = inhibition is 19% (inactive). The call in experiment [7] was inactive. Besides, the Potency entry in [8], in experiment [9], in [11], in experiment [12], in [13] and in experiment [14] was “inactive” each time. Further, the results for the max response in experiment [10] (setting [18]) and in experiment [10] (setting [19]) were 3.6% and 3.07%, respectively.
On to `Cn1c(=O)c(-c2ccc(Cl)cc2)nc2cnc(Oc3cccc(Cl)c3)nc21`, for which the Potency in experiment [1] was > 11.4 µM (inactive); in experiment [3], 0.251 µM (active); in [15] it was > 9.22 µM (inactive); in experiment [6] it was > 46 µM (inactive). For the same molecule, the values for the activity change, negative = inhibition in experiment [2], in [4] and in [10] were -7.62% (inactive), -6.5% (inactive) and 5.31% (inactive), respectively. Besides, in experiment [5], the activity, negative = inhibition was -0.313% (inactive). Besides, the molecule was classed as inactive in [7]. The Potency result in experiment [8], in [16], in experiment [11], in experiment [12], in experiment [13] and in [14] was “inactive” in each case. Moreover, the max response in experiment [10] (setting [18]) is 11.8%; in experiment [10] (setting [19]), 14.2%.
In the case of `O=c1c(-c2ccc(F)cc2)nc2cnc(Oc3ccccc3)nc2n1Cc1cccs1`, the activity change, negative = inhibition in experiment [2] was -11.6% (inactive); in experiment [10], -20.3% (inactive). For the same molecule, the activity, negative = inhibition in experiment [5] is 1.3% (inactive). The Potency in [15] is > 9.22 µM (inactive); in experiment [6], > 46 µM (inactive); in experiment [13], 3.16 µM (active). In addition, the call in experiment [7] was inactive. Also, the Potency entry in [8], in [11], in experiment [12], in [17] and in [14] was “inactive” in each case. In addition, the figures for the max response in experiment [10] (setting [18]) and in experiment [10] (setting [19]) were -6.12% and -29.7%, respectively.
